Assay outcomes (PubChem)
Only a selection was taken, and hits are over-represented in it overall.
IDE exosite FP – displaces the probe from the exo-site of human IDE; purified IDE, FL-6b probe fluorescence polarization; stronger effect = lower value; 17,000 tested, 6.3% active; P14735; z-score at 20 µM;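 active means z-score of -3 or lower, meaning strong loss of probe binding signal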;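 further: His-tagged human IDE residues 42-1019 made in E. coli with 30 nM FL-6b probe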
Target sequence (P14735 42-1019 limits assumed): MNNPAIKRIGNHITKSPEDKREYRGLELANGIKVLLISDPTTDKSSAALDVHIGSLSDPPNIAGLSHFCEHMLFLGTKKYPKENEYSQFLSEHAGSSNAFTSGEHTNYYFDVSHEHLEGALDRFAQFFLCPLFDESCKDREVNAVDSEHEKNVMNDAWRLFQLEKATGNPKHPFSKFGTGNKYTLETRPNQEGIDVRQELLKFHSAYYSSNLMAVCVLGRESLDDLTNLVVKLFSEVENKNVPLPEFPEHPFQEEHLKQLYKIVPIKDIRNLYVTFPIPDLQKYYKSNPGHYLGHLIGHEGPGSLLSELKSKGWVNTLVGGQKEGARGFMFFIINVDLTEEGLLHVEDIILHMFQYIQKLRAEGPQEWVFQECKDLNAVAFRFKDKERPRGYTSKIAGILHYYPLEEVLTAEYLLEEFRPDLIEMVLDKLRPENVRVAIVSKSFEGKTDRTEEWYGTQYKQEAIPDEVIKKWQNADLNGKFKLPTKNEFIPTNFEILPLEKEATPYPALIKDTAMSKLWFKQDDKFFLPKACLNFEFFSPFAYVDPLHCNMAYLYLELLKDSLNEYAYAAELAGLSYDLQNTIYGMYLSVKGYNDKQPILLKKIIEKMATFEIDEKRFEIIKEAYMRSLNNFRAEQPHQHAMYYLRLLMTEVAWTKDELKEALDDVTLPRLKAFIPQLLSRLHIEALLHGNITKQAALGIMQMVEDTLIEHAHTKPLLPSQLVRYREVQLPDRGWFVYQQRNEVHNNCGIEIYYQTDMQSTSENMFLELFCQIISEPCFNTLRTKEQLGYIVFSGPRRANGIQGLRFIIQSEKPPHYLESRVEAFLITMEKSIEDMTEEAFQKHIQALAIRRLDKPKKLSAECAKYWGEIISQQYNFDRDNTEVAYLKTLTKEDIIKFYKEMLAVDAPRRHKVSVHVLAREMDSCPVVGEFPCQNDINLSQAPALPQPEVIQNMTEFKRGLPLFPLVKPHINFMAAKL
Active calls of the source: *; ! = a repeat was not active.

SMILES	IDE exosite FP
CCc1nc(N2[C@H](CO)[C@H](c3ccccc3-c3ccc(F)cc3)[C@@H]2C#N)sc1C	-1.7
O=C(Cc1ccccc1)N1CC(=O)N2[C@H](C1)[C@@H](c1ccc(C#CCc3ccccc3)cc1)[C@@H]2CO	-1.6
O=C(c1ccccn1)N1CC(=O)N2[C@H](C1)[C@@H](c1ccc(C#Cc3ccccc3)cc1)[C@@H]2CO	-2.9
c1cncc(CN2C[C@@H]3N[C@H](C2)C3c2ccc(-c3cccnc3)cc2)c1 (stereo partly drawn)	1.8
O=C(c1ccccc1)N1CC(=O)N2[C@H](CO)[C@H](c3ccc(-c4ccccc4)cc3)[C@@H]2C1	-0.84
CCCC#Cc1ccc([C@H]2[C@H](CO)N3CCCCN(S(C)(=O)=O)C[C@@H]23)cc1	3.4
O=C(NC1CCCCC1)N1CC(=O)N2[C@H](CO)[C@H](c3ccc(-c4cccc(F)c4)cc3)[C@H]2C1	-13*
CCCNC(=O)N(C)C[C@@H]1Oc2ncc(C#CC3CCCCC3)cc2C(=O)N([C@H](C)CO)C[C@@H]1C	0.47
O=C(Nc1ccccc1)N1CCCCN2[C@H](CO)[C@H](c3ccc(C#Cc4cccnc4)cc3)[C@@H]2C1	-4.2*
Cc1ccccc1-c1ccc([C@H]2[C@@H](CO)N3C(=O)CN(C(=O)Nc4ccc(F)cc4)C[C@@H]23)cc1	-10*
COC(=O)C[C@@H]1CC[C@@H]2[C@@H](COc3ccc(NC(=O)Nc4cccc(C#N)c4)cc3C(=O)N2C)O1	0.39
CCCNC(=O)C[C@H]1CC[C@@H]2[C@@H](COc3ccc(NC(=O)CC)cc3C(=O)N2C)O1	-0.058
OC[C@@H]1[C@H](c2ccc(C#CC3CCCC3)cc2)[C@H]2CN(CCC(F)(F)F)CCCCN12	2.5
COCC(=O)N1CCC2(CC1)CN(Cc1ccccc1Cl)[C@@H](CO)c1[nH]c3cc(OC)ccc3c12	-3.6*
O=C(Nc1ccc(F)cc1)N1CC(=O)N2[C@H](CO)[C@@H](c3ccc(-c4ccccc4)cc3)[C@@H]2C1	-4.8*
COc1cccc(-c2ccc([C@@H]3[C@@H](CO)N4CCCCN(C(=O)c5ccc(F)cc5)C[C@@H]34)cc2)c1	-0.76
CN1C[C@@H]2[C@H](c3ccccc31)[C@H](CO)N2Cc1ccccc1Cl	-0.093
COc1ccc2c3c(n(C)c2c1)[C@@H](CO)N(S(C)(=O)=O)CC31CCN(C(=O)c2ccccn2)CC1	0.68
COc1cccc(-c2ccc([C@H]3[C@@H](CO)N4CCCCN(S(=O)(=O)c5cn(C)cn5)C[C@@H]34)cc2)c1	0.93
N#C[C@@H]1[C@@H](c2ccccc2)[C@@H](CO)N1C(=O)c1ccccc1F	0.044
C[C@@H]1CN([C@H](C)CO)C(=O)c2cc(C3=CCCCC3)cnc2O[C@@H]1CN(C)S(=O)(=O)c1cn(C)cn1	0.2
COc1ccccc1C#Cc1ccc([C@H]2[C@@H](CO)N3CCCCN(CCC(F)(F)F)C[C@H]23)cc1	-12*
O=C(Cc1ccccn1)N1[C@H](CO)[C@H]2c3ccccc3NC[C@H]21	2
COc1cccc(C#Cc2ccc([C@@H]3[C@@H](C#N)N(C(=O)c4ccccn4)[C@@H]3CO)cc2)c1	-1.3
C[C@@H]1CN([C@H](C)CO)C(=O)Cc2cc(N(C)C)ccc2O[C@H]1CN(C)Cc1ccc(-c2ccccc2)cc1	0.22
SMILES	IDE exosite FP
CC(C)[C@H]1COCc2cn(nn2)CCCCC(=O)N1	-0.75
CC(=O)N1CCCCN2[C@H](CO)[C@@H](c3ccc(-c4ccccc4)cc3)[C@H]2C1	-0.77
O=C(c1cccnc1)N1CC(=O)N2[C@H](C1)[C@H](c1ccc(-c3ccc(F)cc3)cc1)[C@@H]2CO	-1.1
COc1cccc(-c2ccc([C@@H]3[C@H]4CN(C(=O)c5ccc(F)cc5)CCCCN4[C@H]3CO)cc2)c1	0.86
O=C(NC1CCCCC1)N1CC(=O)N2[C@H](C1)[C@H](c1ccc(-c3ccccc3)cc1)[C@@H]2CO	-0.35
O=C(Nc1ccc(F)cc1)N1[C@@H](CO)[C@@H]2c3ccccc3NC[C@@H]21	-0.52
O=C(CC1CC1)N1CC(=O)N2[C@H](CO)[C@@H](c3ccc(C#Cc4cccc(F)c4)cc3)[C@@H]2C1	-2.1
O=C1[C@H](Cc2ccc(F)cc2)CCn2cc(nn2)COC[C@H]2CCCN12	0.2
Cc1ccccc1-c1ccccc1[C@H]1[C@@H](CO)N(C(=O)c2ccccc2)[C@H]1C#N	1.3
Cc1ccc(-c2ccc([C@H]3[C@@H](CO)N4C(=O)CN(C(=O)c5ccncc5)C[C@@H]34)cc2)cc1	0.26
CCCNC(=O)N1CC(=O)N2[C@H](CO)[C@H](c3ccc(-c4ccc(F)cc4)cc3)[C@@H]2C1	0.28
CCCC#Cc1ccc([C@H]2[C@@H](CO)N3C(=O)CN(C(=O)c4cccc(F)c4)C[C@@H]23)cc1	2.4
C[C@H]1CN([C@@H](C)CO)C(=O)c2cc(N(C)C)ccc2O[C@H]1CN(C)Cc1ccc(Oc2ccccc2)cc1	-0.7
COc1cccc(-c2ccc([C@H]3[C@@H](CO)N4C(=O)CN(C(=O)C5CC5)C[C@@H]34)cc2)c1	-6.5*
CN1CCN(C(=O)C[C@@H]2C[C@H]3c4cc(NS(C)(=O)=O)ccc4O[C@H]3[C@H](CO)O2)CC1	0.78
N#C[C@H]1[C@@H](c2ccc(-c3ccccc3F)cc2)[C@H](CO)N1C(=O)C1CC1	-0.079
O=C(c1ccc(F)cc1)N1CC(=O)N2[C@H](CO)[C@@H](c3ccc(-c4cccnc4)cc3)[C@H]2C1	0.56
CO[C@H]1CN(C)C(=O)c2ccc(NC(=O)Nc3ccccc3Cl)cc2OC[C@H](C)NC[C@H]1C	0.24
COc1cccc(NC(=O)N2CC3(C2)[C@@H](c2ccccc2)[C@@H](CO)N3C(C)=O)c1	1.4
CC(=O)N(C[C@H]1N[C@H](CO)[C@H]1c1ccc(-c2ccc(F)cc2)cc1)C(C)C	2.8
O=S(=O)(c1cccs1)N1CCCCN2[C@@H](CO)[C@@H](c3ccc(/C=C/c4ccccc4)cc3)[C@@H]2C1	-3.2*
O=C(Nc1ccc(F)cc1)N1[C@@H]2CNC[C@H]1C2c1ccc(-c2cccnc2)cc1 (stereo partly drawn)	-0.059
Cc1ccccc1S(=O)(=O)N1CCCCN2[C@@H](CO)[C@@H](c3ccc(-c4cccnc4)cc3)[C@@H]2C1	-14*
CCc1cnc(N2[C@H](CO)[C@@H](c3ccccc3-c3ccccc3C)[C@@H]2C#N)s1	-1.2
COc1cccc(-c2ccc([C@H]3[C@@H](C#N)N(C(=O)Cc4ccccc4)[C@@H]3CO)cc2)c1	-3.8*
O=C(Cc1cccnc1)N1CC(=O)N2[C@H](CO)[C@@H](c3ccc(/C=C/c4ccccc4)cc3)[C@@H]2C1	-0.7
C[C@@H]1CC=CC[C@@H](c2ccc3c(c2)OCO3)NC(=O)[C@H](C)N(C)C(=O)c2ccccc2O1 (mixture of isomers)	-0.11
COCC(=O)N1CCCCN2[C@H](C1)[C@H](c1ccc(C#Cc3cccnc3)cc1)[C@@H]2CO	0.39
